Values joined by “and” are separate entries in the source; they are usually repeats but may differ in a detail not shown here. Equal entries are not always repeated.
assay: sensitizers of A549 cells to miR-34 induction, primary screen, imaging, A549 dox-inducible miR-34, nuclei and caspase counts (AID 1347080); conditions: A549 miR-34 inducible, Hoechst nuclei count, 48 h; measured here: relative caspase fold change +Dox/-Dox; note: test concentration not given here

| SMILES | fold change |
| --- | --- |
| CC[C@]1(O)CC2CN(CCc3c([nH]c4ccccc34)[C@@](C(=O)OC)(c3cc4c(cc3OC)N(C)[C@H]3[C@@](O)(C(=O)OC)[C@H](OC(C)=O)[C@]5(CC)C=CCN6CC[C@]43[C@@H]65)C2)C1 (stereo partly drawn) | 2.66 and 1.23 |
| C[C@]12CCC3c4ccc(O)cc4CCC3C1CCC2=O (stereo partly drawn) | 1.48 |
| OC[C@@H](O)[C@@H](O)[C@H](O)[C@@H](O)CO | 3.07 |
| COC(=O)/C=C/C(=O)OC | 1.01 |
| C=CC[C@@H]1/C=C(\C)C[C@H](C)C[C@H](OC)[C@H]2O[C@@](O)(C(=O)C(=O)N3CCCC[C@H]3C(=O)O[C@H](/C(C)=C/[C@@H]3CC[C@@H](O)[C@H](OC)C3)[C@H](C)[C@@H](O)CC1=O)[C@H](C)C[C@@H]2OC | 1.61 and 2.51 |
| CC(=O)OCC(=O)[C@@]1(O)CCC2C3CCC4=CC(=O)C=C[C@]4(C)[C@@]3(Cl)[C@@H](Cl)C[C@@]21C (stereo partly drawn) | 1.22 |
| N#C[C@@H]1C[C@@H]2C[C@@H]2N1C(=O)[C@@H](N)C12CC3CC(CC(O)(C3)C1)C2 | 0.64 |
| Cc1coc2c1C(=O)C(=O)c1c-2ccc2c1CCCC2(C)C | 1.11 and 0.52 and 0.868 |
| O=C1c2c(O)cccc2[C@@H](O[C@@H]2O[C@H](CO)[C@H](O)[C@@H](O)[C@H]2O)c2cc(CO)cc(O)c21 | 0.87 |
| OC(c1cc(C(F)(F)F)nc2c(C(F)(F)F)cccc12)C1CCCCN1 (stereo not drawn) | 1.51 and 4.5 |
| CCCCS(=N)(=O)CCC(N)C(=O)O (stereo not drawn) | 1.82 |
| Nc1nc(N)c2nc(CNc3ccc(C(=O)NC(CCC(=O)O)C(=O)O)cc3)cnc2n1 (stereo not drawn) | 1.88 |
| N#CC(c1ccc(Cl)cc1)c1c(Cl)cc(-n2ncc(=O)[nH]c2=O)cc1Cl (stereo not drawn) | 1.15 and 1.36 |
| Cc1cc(=O)c(C(=O)N[C@@H](C(=O)N[C@@H]2C(=O)N3C(C(=O)O)=C(CSc4nnnn4C)CSC23)c2ccc(O)cc2)c[nH]1 (stereo partly drawn) | 0.887 |
| COc1ccc2nc3cc(Cl)ccc3c(Nc3cc(CN4CCCC4)c(O)c(CN4CCCC4)c3)c2n1 | 0.832 |
| CC1=C(C(=O)O)N2C(=O)[C@@H](NC(=O)C(N)c3ccccc3)[C@H]2SC1 (stereo partly drawn) | 1.45 and 2.29 |
| CC1CC2C3CCC4=CC(=O)C=C[C@]4(C)[C@@]3(F)[C@@H](O)C[C@]2(C)[C@@]1(O)C(=O)CO (stereo partly drawn) | 1.79 |
| CC(C)(CO)[C@@H](O)C(=O)NCCC(=O)O | 0.716 and 3.95 and 1.15 |
| CN1C(C(=O)Nc2ccccn2)=C(O)c2sc(Cl)cc2S1(=O)=O | 0.83 and 0.817 |
| CC(NCCc1ccc(O)cc1)C(O)c1ccc(O)cc1 (stereo not drawn) | 3.65 |
| Cc1cc2nc3c(=O)[nH]c(=O)nc-3n(C[C@@H](O)[C@@H](O)[C@@H](O)COP(=O)(O)O)c2cc1C | 1.15 |
| CN[C@@H]1[C@H](O[C@H]2[C@H](O[C@@H]3[C@@H](O)[C@H](O)[C@@H](N=C(N)N)[C@H](O)[C@H]3N=C(N)N)O[C@@H](C)[C@]2(O)C=O)O[C@@H](CO)[C@H](O)[C@H]1O | 0.998 and 1.43 |
| CN(C)CC[C@H](c1ccc(Cl)cc1)c1ccccn1 | 2.94 |
| COc1ccc(C2Sc3ccccc3N(CCN(C)C)C(=O)C2OC(C)=O)cc1 (stereo not drawn) | 0.646 and 4.46 |
| Cc1c(-c2cnccn2)ssc1=S | 1.25 |
| Nc1nc(F)nc2c1ncn2[C@@H]1O[C@H](COP(=O)(O)O)[C@@H](O)[C@@H]1O | 1.01 |
| Cc1cc2nc3c(=O)[nH]c(=O)nc-3n(CC(O)C(O)C(O)CO)c2cc1C (stereo not drawn) | 3.38 |
| NC(=O)c1ncn(C2O[C@H](CO)[C@@H](O)[C@H]2O)c1N (stereo partly drawn) | 0.793 |
